Keap1-Nrf2 PPI – Keap1-Nrf2 (human) interaction inhibition; Q14145; Keap1 Kelch-Nrf2 peptide fluorescence polarization, 1536-well; inhibition, % at 9.4 µM; 340,000 compounds, 0.15% hits; in the data active = inhibition above about 12%;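 also: human Keap1 Kelch domain with fluorescein labeled Nrf2 9mer peptide probe; higher means more block of Keap1 binding to Nrf2 peptide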
ZTA counter – ZTA (EBV) inhibition in EBNA-1 counter-screen | ZTA-DNA binding, fluorescence polarization | inhibition, % at 11 µM | 320,000 compounds, 0.15% hits | AID 2234; in the data active = inhibition above about 33%
eLon inh – inhibitors of E. coli Lon protease | P0A9M0 | purified E. coli Lon protease, fluorescence polarization | inhibition, % at 7.94 µM | 360,000 compounds, 0.42% hits | AID 602123; in the data active = inhibition above about 13%, passing the limit was not always enough
Target sequence (P0A9M0 whole entry, looked up): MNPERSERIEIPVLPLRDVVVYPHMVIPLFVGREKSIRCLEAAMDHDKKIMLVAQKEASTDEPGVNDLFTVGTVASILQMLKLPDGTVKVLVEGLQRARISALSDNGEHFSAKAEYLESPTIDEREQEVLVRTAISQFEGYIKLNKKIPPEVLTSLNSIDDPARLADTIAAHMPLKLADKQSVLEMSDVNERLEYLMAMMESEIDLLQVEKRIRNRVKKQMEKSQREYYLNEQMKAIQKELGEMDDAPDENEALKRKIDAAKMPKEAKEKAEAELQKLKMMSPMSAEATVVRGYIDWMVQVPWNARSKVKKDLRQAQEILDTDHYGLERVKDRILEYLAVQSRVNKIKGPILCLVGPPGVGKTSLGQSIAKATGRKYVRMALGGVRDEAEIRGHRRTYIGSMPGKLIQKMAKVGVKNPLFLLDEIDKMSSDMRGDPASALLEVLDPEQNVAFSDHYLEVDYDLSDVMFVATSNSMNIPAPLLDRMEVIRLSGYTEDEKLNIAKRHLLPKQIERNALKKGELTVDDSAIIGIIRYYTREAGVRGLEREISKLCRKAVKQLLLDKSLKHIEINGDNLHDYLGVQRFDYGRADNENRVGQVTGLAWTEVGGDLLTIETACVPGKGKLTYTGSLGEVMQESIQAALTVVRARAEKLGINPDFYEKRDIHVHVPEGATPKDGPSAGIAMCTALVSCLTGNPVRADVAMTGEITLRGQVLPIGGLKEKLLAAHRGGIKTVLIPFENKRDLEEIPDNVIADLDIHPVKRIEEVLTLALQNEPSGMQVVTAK
EBNA-1 inh – blocks EBNA-1 binding to DNA. 300,000 compounds, 0.34% hits. inhibition, % at 14.8 µM. EBNA-1 DNA binding, fluorescence polarization; in the data active = inhibition above about 28%
LANA DNA inh – KSHV C-LANA DNA binding inhibition; MBP-C-LANA/FAM-LBS DNA binding, fluorescence polarization; inhibition, % at 9 µM; 340,000 compounds, 0.078% hits;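 active = highest replicate inhibition at or above 60% at 9 µM, even if other replicates fall short; inactive = all replicates below 60% inhibition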
EBNA-1 confirm – EBNA-1 (EBV) inhibition, confirmation; shares compounds with EBNA-1 inh; Recombinant EBNA-1 DBD, Cy5-DNA fluorescence polarization; 830 compounds, 35% hits; AID 2292; inhibition, % at 14.8 µM;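 active = mean inhibition across replicates above a set limit taken from the earlier primary screen, cut at about 28% in these data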
ZTA counter trip – blocks Epstein-Barr virus ZTA in triplicate, EBNA-1 counter-screen; Zta-ZRE DNA binding, Cy5 fluorescence polarization; shares compounds with EBNA-1 inh; inhibition, % at 11.1 µM; AID 2328; 830 tested, under 10 active;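 active = mean inhibition over triplicates above a set limit taken from the primary EBNA-1 screen, cut at about 37% in these data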;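 also: purified full length Zta protein with Cy5 labeled ZRE DNA probe; inhibitors lower polarization by freeing the labeled DNA probe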
Hits are given with their value; 0 = inactive; - = not tested or not shown. Rows were chosen to be rich in hits. Some 0.85% of all compounds tested hit in one or more screens of this group.

SMILES	Keap1-Nrf2 PPI	ZTA counter	eLon inh	EBNA-1 inh	LANA DNA inh	EBNA-1 confirm	ZTA counter trip
COc1ccc(-c2cc(C(=O)Nc3c(C)nn(Cc4ccccc4Cl)c3C)no2)cc1	0	0	0	49	0	41	0
CC(Sc1ccc(Cl)cc1)C(=O)N(C)CC(=O)Nc1ccc(N2CCOCC2)cc1 (centres undefined)	0	0	0	0	0	-	-
COc1ccc(-c2ccc(C#N)c(SCC(=O)NCCc3ccccc3)n2)cc1OC	0	0	0	28	0	0	0
COc1cc(NC(=S)NC(=O)c2cc(C)cc(C)c2)ccc1NC(=O)c1cccs1	0	0	0	70	0	0	0
c1ccc2c(c1)ccn1c(Cc3ccsc3)c(C3CCCCC3)nc21	-	-	0	-	-	-	-
Cc1ccc(C(C)C)c(OCC(=O)NN=C2CCCCCCC2)c1	0	0	0	0	0	-	-
O=c1c2ccccc2sn1-c1ccccc1	0	0	0	0	0	-	-
CCC(=O)c1ccc(N2CCN(C(=O)COc3ccc(F)cc3)CC2)c(F)c1	0	0	0	28	0	0	0
COc1ccc(NC(=O)CSc2nc3nc(C)cc(C)c3c(=O)[nH]2)cc1	0	0	0	61	0	0	0
CC(NC(=O)NC(=O)c1cccc([N+](=O)[O-])c1)C1CC1 (centres undefined)	0	-	0	-	0	-	-
CCc1nc2c(OCCC3CCCCC3)cccn2c1N(C)C(=O)c1ccccc1F	-	-	0	-	-	-	-
CC1CCCCC12NC(=O)N(CC(=O)N1CCN(S(=O)(=O)c3ccc(Cl)s3)CC1)C2=O (centres undefined)	-	-	0	-	-	-	-
COc1ccc(OC)c(Nc2nc(NCCCN(C)C)nc(N)c2[N+](=O)[O-])c1	0	0	0	0	0	-	-
COc1ccc(/C=C/C(=O)Nc2ccccc2C(F)(F)F)cc1	0	0	0	32	0	0	0
O=C1N=C(N2CCC(Cc3ccccc3)CC2)S/C1=C/c1cn[nH]c1-c1ccccc1	0	0	0	0	0	-	-
O=C(Nc1ccccc1F)c1cc2c(s1)-c1ccccc1S(=O)(=O)C2	0	0	0	53	0	57	0
CCOC(=O)c1c(C)[nH]c(C(=O)COC(=O)CNC(=O)c2ccc(Cl)cc2Cl)c1C	0	0	0	96	0	0	0
Cc1ccc(S(=O)(=O)N2CCC(C(=O)OCC(=O)N3CCc4ccccc43)CC2)cc1	0	0	0	33	0	0	0
Cc1cccc(NC(=O)c2ccc(N3C(=O)C4C5C=CC(C6CC56)C4C3=O)cc2)c1 (centres undefined)	0	0	0	57	0	41	0
O=C(CSc1ncnc2c1oc1ccccc12)Nc1cccc(F)c1	0	0	0	34	0	54	0
Cc1ccc(N2CCN(C3=NC(=O)/C(=C\c4cn[nH]c4-c4ccccc4)S3)CC2)cc1	0	0	0	93	0	43	0
CC(C)(C)c1ccc(S(=O)(=O)N2CCN(CC(=O)NC(=O)NC3CCCCC3)CC2)cc1	0	0	0	0	0	-	-
CC(C)CC#Cc1ccc2c(c1)O[C@H](CN(C)C(=O)Nc1ccccc1)[C@@H](C)CN([C@H](C)CO)S2(=O)=O	-	-	0	-	-	-	-
Cc1cccc(N2CCN(C3=NC(=O)C(=C4CCCCC4)S3)CC2)c1	0	0	0	0	0	-	-
COc1ccccc1/C=C1\SC(=S)N(NS(=O)(=O)c2ccc(C)cc2)C1=O	0	0	0	31	0	0	0
SMILES	Keap1-Nrf2 PPI	ZTA counter	eLon inh	EBNA-1 inh	LANA DNA inh	EBNA-1 confirm	ZTA counter trip
C/C=C(\C)C(=O)N1CCC(C(=O)c2ccccc2)CC1	0	0	0	0	0	-	-
Cc1cn(CC(=O)NCc2ccc(N(C)C)cc2)c(=O)[nH]c1=O	0	-	0	-	0	-	-
COc1cc(NC(=S)NC(=O)c2ccc(F)cc2)ccc1NC(=O)c1ccco1	0	0	0	40	0	35	0
Cc1cccc(N2CCN(S(=O)(=O)c3ccc4c(c3)n(C)c(=O)c(=O)n4C)CC2C)c1 (centres undefined)	0	0	0	35	0	0	0
O=C(Nc1ccc(Cl)c(Cl)c1)Nn1cnnc1	0	-	0	-	0	-	-
N#Cc1ccccc1OCC(=O)Nc1c(C(=O)C2CC2)oc2ccccc12	0	0	0	30	0	92	0
COc1cc(NC(=O)C2Cc3ccccc3CN2S(C)(=O)=O)cc(OC)c1 (centres undefined)	0	0	0	38	0	0	0
CCCCn1c(N)c(N(CCOC)C(=O)C2CCN(c3ncnc4sc(C)c(C)c34)CC2)c(=O)[nH]c1=O	0	0	0	0	0	-	-
c1ccc2c(C3CCO3)cccc2c1 (centres undefined)	0	0	0	-	0	-	-
Cn1nccc1C(=O)N1CCCC(C(=O)c2cccc3ccccc23)C1 (centres undefined)	0	0	0	40	0	0	0
COC(=O)c1cc(Nc2cc(C)c3ccc(O)cc3n2)cc(C(=O)OC)c1	0	0	0	39	0	48	0
COc1cc(CN(C)CC2CCCN(CCc3ccc(F)cc3)C2)c(Cl)cc1O (centres undefined)	0	0	0	0	0	-	-
CCc1ccccc1NC(=S)N=Nc1c(O)n(C)c2ccc(S(=O)(=O)N3CCOCC3)cc12	0	0	0	49	0	0	0
CCOc1ccc(/C=C2\SC(=S)NC2=O)cc1OC	0	0	0	0	0	-	-
C=CCNC(=O)c1ccc(Cn2c(=S)[nH]c3cc4c(cc3c2=O)OCO4)cc1	0	0	0	33	0	0	0
COc1cc(C(=O)N(C(C)C)C2CCCCC2)cc(OC)c1OC	-	-	0	-	-	-	-
O=C(NCc1ccc(Cl)c(Cl)c1)c1cc(C2CCCCN2C(=O)c2cccs2)on1 (centres undefined)	-	-	0	-	-	-	-
CCCc1nc2c3ccccc3ccn2c1Cc1ccccc1	-	-	0	-	-	-	-
CCCCC1CCC(C(=O)N(CC(C)C)c2c(N)n(Cc3ccccc3)c(=O)[nH]c2=O)CC1 (centres undefined)	-	0	-	0	-	-	-
Cc1ccc(-c2nn3c(C)nnc3s2)cc1NC(=O)c1ccc(-c2ccc(Cl)cc2Cl)o1	0	0	0	37	0	0	0
Cc1cccc(N2CCN(C3=NC(=O)/C(=C\c4cn[nH]c4-c4ccccc4)S3)CC2)c1	0	0	0	67	0	29	0
O=C(NCCc1nnc2ccc(N3CCCCCC3)nn12)c1ccccc1F	0	0	0	0	0	-	-
O=C1N=C(N2CCN(c3ccccc3)CC2)S/C1=C\c1cn[nH]c1-c1ccccc1	0	0	0	138	0	34	0
CNC(=S)NNC(=O)c1sccc1OCc1cccc(C(F)(F)F)c1	0	0	0	35	0	65	0

Assay outcomes deposited in PubChem by several laboratories.
